Source: publication PMC5540273 (PLoS ONE, 2017)

Columns and labels:
Conditions in all cases: concentration: 1 μM, replicates: in singlicate; n = 1
[1] = system: MKK7
[2] = system: MKNK1
[3] = system: MKNK2
[4] = system: T1, MLCK
T1 construct: gene MYLK3

[5] = system: T2, MLK1
T2 construct: gene MAP3K9

[6] = system: MLK2
[7] = system: MLK3
[8] = system: MRCKA
[9] = system: T3, MRCKB
T3 construct: gene CDC42BPB

[10] = system: MST1R
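Further: KINOMEscan kinase panel screen.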

Compound	%Inh [1]	%Inh [2]	%Inh [3]	%Inh [4]	%Inh [5]	%Inh [6]	%Inh [7]	%Inh [8]	%Inh [9]	%Inh [10]
Cc1cccc(Cn2ccn3c(=O)cc(N4CCOCC4)nc23)c1 [GSK2297542]	0%	0%	3%	0%	18%	0%	18%	0%	6%	39%
CSc1ccc(-c2cc3ncnc(SCC(=O)O)c3s2)cc1	0%	0%	0%	3%	0%	24%	0%	8%	34%	36%
Cc1nnc(-c2ccc3ncc(-c4ccc(S(C)=O)cc4)n3c2)o1 (centres unmarked)	18%	0%	35%	0%	0%	0%	0%	9%	0%	0%
Fc1ccc(-c2ncn(CCCN3CCOCC3)c2-c2ccccn2)cc1 [SB-211742]	0%	0%	0%	0%	0%	27%	0%	0%	0%	0%
COc1cc2c(cc1OCCN1CCN(C)CC1)ncc1c3ccc(C#N)cc3[nH]c21	0%	99.4%	99.7%	98.8%	0%	0%	20%	10%	0%	7%
